Rows were chosen to be rich in hits. Some 0.86% of all compounds tested hit in one or more screens of this group.
BJeLR viability = BJeLR cell viability reduction. viability loss activity score, % (no concentration beside the values). AID 2275. BJeLR fibroblasts viability, CellTiterGlo ATP luminescence, 48 h; HRASV12, hTERT and SV40 LT/ST transformed. hit rate 0.64% among 30,000; in the data active = viability loss activity score above about 50%;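 also: higher score means fewer live cells and less ATP luminescence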
A1 inhib = blocks A1 activity; MEF A1-2A-BIM cells, caspase-Glo luminescence, 3 h; percent of clofoctol signal, DMSO as zero; hit rate 0.51% among 21,000; caspase activation, % (test concentration not listed);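 active = most replicate scores above 10, or exactly half above 10 with mean activity above 10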;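 also: effector caspase 3 and 7 activity cleaving a DEVD luciferin substrate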
The depositor's hits bear a star.

What do the screens show for `O=C(Nc1cccnc1Cl)C1CSC(c2ccncc2)=N1` (stereo unspecified)?
BJeLR viability: 1

How did COc1ccc(NC2c3ccccc3C(=O)N2c2ccc(Cl)cc2)cc1 (stereo unspecified) do in these assays?
BJeLR viability: 0

How did Cc1cc(C)nc(NS(=O)(=O)c2ccc(NC(=O)C3(c4ccccc4)CCOCC3)cc2)n1 do in these assays?
BJeLR viability: 2

How did C/C=C(\C)C(=O)O[C@@H]1[C@@H](OC(C)=O)C2[C@@]3(C)CC[C@H](OC4CC(OC)C(OC5CC(OC)C(OC6CC(OC)C(OC7OC(C)C(OC8OC(CO)C(O)C(O)C8O)C(OC)C7O)C(C)O6)C(C)O5)C(C)O4)CC3=CC[C@@]2(O)[C@@]2(O)CC[C@H](C(C)=O)[C@@]12C (stereo partly specified) do in these assays?
BJeLR viability: -14; A1 inhib: 1

How did CN(C)CCCn1cc(C2=C(c3c[nH]c4ccccc34)C(=O)NC2=O)c2ccccc21 do in these assays?
BJeLR viability: 2; A1 inhib: 6

Results for Cc1cc(C)nc(NC(N)=NCc2ccccc2Cl)n1 ?
BJeLR viability: 77*; A1 inhib: -1

How did C/C=C(/C)C(=O)O[C@H]1C=C(CO)C(=O)[C@H](OC(=O)/C(C)=C/CO)[C@H]1C(C)C do in these assays?
BJeLR viability: 81*; A1 inhib: 3

Results for C=C1C(=O)O[C@H]2[C@H]1[C@@H](OC(=O)C(C)(O)C(C)Cl)C(OC(C)=O)/C(C(=O)OC)=C\CC[C@@]1(C)O[C@H]21 (stereo partly specified) ?
BJeLR viability: 85*; A1 inhib: 2

Results for Cc1cc(C)nc(NC(=NCc2ccc(Cl)cc2)NC(=O)C(C)N2C(=O)c3ccccc3C2=O)n1 (stereo unspecified) ?
BJeLR viability: 4; A1 inhib: 0

How did CN(C)CCNC(=O)Cn1ncc2c(=O)oc3ccccc3c21 do in these assays?
BJeLR viability: -4

How did O=c1cc(N2CCOCC2)oc2c1ccc1ccccc12 do in these assays?
BJeLR viability: 4; A1 inhib: 2

How did CCOC(=O)c1sc2sc(C(=O)OCC)c(-c3ccc(Cl)cc3)c2c1N do in these assays?
BJeLR viability: -2; A1 inhib: 0

Results for CC1(C)CC[C@@]2(C(=O)O[C@@H]3O[C@H](CO)[C@@H](O)[C@H](O)[C@H]3O)C(C1)C1=CCC3[C@@]4(C)CC[C@@H](O[C@@H]5O[C@H](CO)[C@@H](O)[C@H](O)[C@H]5O[C@@H]5O[C@H](CO)[C@@H](O)[C@H](O)[C@H]5O)C(C)(C)C4CC[C@@]3(C)[C@]1(C)C[C@H]2O (stereo partly specified) ?
BJeLR viability: -4; A1 inhib: 0

Results for On1onc2c3cc(-c4ccccc4)nc3ccc21 ?
BJeLR viability: 61*; A1 inhib: -2

What do the screens show for `CCCC(=O)N1CCc2cc(OC)c(OC)cc2C1COc1ccc(OC)cc1` (stereo unspecified)?
BJeLR viability: 3; A1 inhib: 0

How did COc1ccc(-n2nc(C(=O)N(C)c3ccccc3)c3c4ccccc4n(C)c3c2=O)cc1 do in these assays?
BJeLR viability: -5

Results for Cn1cc(C2=C(c3cn(CCCSC(=N)N)c4ccccc34)C(=O)NC2=O)c2ccccc21 ?
BJeLR viability: 56*; A1 inhib: 4

What do the screens show for `C/C=C(\C)C(=O)OC1C(OC(=O)/C=C(/C)CC(=O)O)C2(CO)C(O)CC3(C)C(=CCC4C5(C)CCC(OC6OC(C(=O)O)C(O)C(OC7OC(C)C(O)C(OC8OC(CO)C(O)C(O)C8O)C7O)C6O)C(C)(C)C5CCC43C)C2CC1(C)C` (stereo unspecified)?
BJeLR viability: 67*; A1 inhib: -3

What do the screens show for `CCOc1ccccc1C1C(C(=O)N2CCOCC2)=C(C)Nc2nc3ccccc3n21` (stereo unspecified)?
BJeLR viability: 1
